Potency data for 17 compounds are collected here from PubChem BioAssay (Tox21).

Unmarked numbers belong to inactive results. Results filed as inconclusive are left out. Active and inactive are the calls of the source. The call rests on the fitted dose curve; in most records, active means well fitted curve in the direction sought with a large enough effect in the repeat runs; inconclusive means weak or mixed curves; inactive means no such curve, though single readings can be large; an effect the other way counts as inactive or inconclusive.

The nature of experiment [1]: Caspase-3/7 induction in HepG2 cells by small molecules, qHTS assay (AID 1346978). Further: nearly all actives have a fitted effect of over 15% in size. Further: potency means the concentration at half of the fitted maximal effect. The gist of the method: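 Wild-type HepG2 cells, 2,000/well, settled 5 hr at 37 C and 5% CO2, then compound-treated for 17 hr; caspase-3/7 activity read by luminescent Caspase-Glo 3/7 after 30 min at room temperature.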
On the technique in general: qHTS replaces the single test concentration by a dilution series.

Experiment [2] in a line: Caspase-3/7 induction in CHO-K1 cells by small molecules, qHTS cell viability counter screen (AID 1346979). Further: nearly all actives have a fitted effect of over 35% in size. Further: potency means the concentration at half of the fitted maximal effect. In a few lines: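 Multiplexed with Caspase-Glo 3/7 in CHO-K1 cells, this counter screen added CellTiter-Fluor after 16hr of compound exposure and recorded fluorescence 1hr later.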
Experiment [3] in a line: Caspase-3/7 induction in CHO-K1 cells by small molecules, qHTS assay (AID 1346980). Further: nearly all actives have a fitted effect of over 15% in size. Further: potency means the concentration at half of the fitted maximal effect. In a few lines:
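Wild-type CHO-K1 cells exposed to compounds for 17hr at 37 C, 5% CO2. Caspase-3/7 activity then measured by Caspase-Glo 3/7 luminescence after 30min at room temperature.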

Experiment [4] is described as follows: Caspase-3/7 induction in HepG2 cells by small molecules, qHTS cell viability counter screen (AID 1346981). Further: nearly all actives have a fitted effect of over 30% in size. Further: potency means the concentration at half of the fitted maximal effect. The gist of the method:
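CellTiter-Fluor fluorescence measured viability in the same wells used for Caspase-Glo 3/7. HepG2 (wild type) at 2,000 cells/well were pre-incubated 5 hr, dosed, and given reagent at 16 hr, with 1 hr further at 37C.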

For experiment [5], the target named is Nuclear receptor subfamily 1 group I member 2 (Homo sapiens) (UniProt O75469). Kind of experiment: Human pregnane X receptor (PXR) small molecule agonists, qHTS assay (AID 1346982). Further: nearly all actives have a fitted effect of over 35% in size. Further: potency means the concentration at half of the fitted maximal effect. The gist of the method: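 Agonist mode: luminescence from ONE-Glo after 24 h compound exposure at 37C in HepG2 cells carrying hPXR-responsive CYP3A4 luciferase, plated in charcoal-stripped serum medium 5 h beforehand.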

Experiment [6] addresses Cytochrome P450 2D6 (Homo sapiens) (UniProt P10635). Description: Cytochrome P450 Family 2 Subfamily D Member 6 (CYP2D6) small molecule antagonists: luciferase reporter qHTS assay (AID 1671196). Further: nearly all actives have a fitted effect of over 50% in size. Further: potency means the concentration at half of the fitted maximal effect. The gist of the method:
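CYP2D6 activity was followed as luminescence from its luciferin product after a 1 h NADPH-driven reaction at room temperature. Enzyme-substrate mix and compound were pre-incubated for 10 min, and the signal was read 20 min after adding detection reagent.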
A general note: In a reporter assay the amount or activity of a reporter protein is the signal.

Experiment [7] concerns the target Cytochrome P450 2C19 (Homo sapiens) (UniProt P33261). Description: Cytochrome P450 Family 2 Subfamily C Member 19 (CYP2C19) small molecule antagonists: luciferase reporter qHTS assay (AID 1671197). Further: nearly all actives have a fitted effect of over 65% in size. Further: potency means the concentration at half of the fitted maximal effect. In a few lines: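 Quantitative high-throughput screen of the Tox21 library using CYP2C19 with proluciferin substrate. Reaction: NADPH regeneration, 37C, 1 h, after 10 min compound preincubation at room temperature. Readout: luminescence.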

For experiment [8], the target named is Cytochrome P450 1A2 (Homo sapiens) (UniProt P05177). Kind of experiment: Cytochrome P450 Family 1 Subfamily A Member 2 (CYP1A2) small molecule antagonists: luciferase reporter qHTS assay (AID 1671199). Further: nearly all actives have a fitted effect of over 50% in size. Further: potency means the concentration at half of the fitted maximal effect. In a few lines:
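Luminescence from luciferin formed by CYP1A2 from a proluciferin substrate, read 20 min after detection reagent. Compound was pre-incubated 10 min with enzyme-substrate, and reaction started with NADPH regeneration solution for 1 h at room temperature; furafylline control.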

Experiment [9] concerns the target Voltage-gated inwardly rectifying potassium channel KCNH2 (Homo sapiens) (UniProt Q12809). Description: Human Ether-a-go-go-Related Gene (hERG) channel small molecule antagonists: fluorescence cell-based qHTS assay (AID 1671200). Further: nearly all actives have a fitted effect of over 50% in size. Further: potency means the concentration at half of the fitted maximal effect. In a few lines:
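Cell line hERG-U2OS; dye FluxOR II, 1 h RT dark; Tl+ stimulus; ex 480/em 540 nm, read each second for 2 min.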
In general terms: hERG is a cardiac potassium channel; its block is linked to QT prolongation.

Experiment [10] addresses Cytochrome P450 3A4 (Homo sapiens) (UniProt P08684). Kind of experiment: Cytochrome P450 Family 3 Subfamily A Member 4 (CYP3A4) small molecule antagonists: luciferase reporter qHTS assay (AID 1671201). Further: nearly all actives have a fitted effect of over 50% in size. Further: potency means the concentration at half of the fitted maximal effect. The gist of the method:
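Room-temperature assay throughout: 10 min compound–enzyme/substrate preincubation, 1 h reaction after NADPH regeneration solution, 20 min detection. Luciferin formed from proluciferin substrate is quantified by luminescence.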

Experiment [11] has as its target Cytochrome P450 2C9 (Homo sapiens) (UniProt P11712). Description: Cytochrome P450 Family 2 Subfamily C Member 9 (CYP2C9) small molecule antagonists: luciferase reporter qHTS assay (AID 1671198). Further: nearly all actives have a fitted effect of over 50% in size. Further: potency means the concentration at half of the fitted maximal effect. The gist of the method:
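P450-Glo proluciferin substrate with CYP2C9 enzyme; 10 min RT preincubation, then NADPH regeneration 1 h at 37C; luciferin detection reagent 20 min RT, luminescence in relative luminescence units.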

For experiment [12], the target named is Nuclear receptor subfamily 1 group I member 2 (Homo sapiens) (UniProt O75469). Description: CYP3A4 induction through human pregnane X receptor (PXR) by small molecules, qHTS assay (AID 1346984). Further: nearly all actives have a fitted effect of over 40% in size. Further: potency means the concentration at half of the fitted maximal effect. In a few lines: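 Read-out is luminescence after One-Glo addition, following a 3 hr, 37C incubation with Luciferin-IPA CYP3A4 substrate (3uM final). Before that, compounds were on DPX-2 cells (HepG2 co-transfected with PXR element plus CYP3A4-promoter luciferase) for 24 hr at 37C.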

Experiment [13] has the same target. Kind of experiment: Human pregnane X receptor (PXR) activation by small molecules, qHTS assay (AID 1346985). Further: nearly all actives have a fitted effect of over 40% in size. In a few lines:
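DPX-2 cells (HepG2 co-transfected with a PXR response element and a CYP3A4-promoter luciferase construct) were seeded at 2,000 per well, rested 5 hr at 37C, then exposed to DMSO-dissolved compounds for 24 hr. Activation was read as luciferase luminescence.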

Chain of Cytochrome P450 2D6 (Homo sapiens) (P10635 whole entry, looked up): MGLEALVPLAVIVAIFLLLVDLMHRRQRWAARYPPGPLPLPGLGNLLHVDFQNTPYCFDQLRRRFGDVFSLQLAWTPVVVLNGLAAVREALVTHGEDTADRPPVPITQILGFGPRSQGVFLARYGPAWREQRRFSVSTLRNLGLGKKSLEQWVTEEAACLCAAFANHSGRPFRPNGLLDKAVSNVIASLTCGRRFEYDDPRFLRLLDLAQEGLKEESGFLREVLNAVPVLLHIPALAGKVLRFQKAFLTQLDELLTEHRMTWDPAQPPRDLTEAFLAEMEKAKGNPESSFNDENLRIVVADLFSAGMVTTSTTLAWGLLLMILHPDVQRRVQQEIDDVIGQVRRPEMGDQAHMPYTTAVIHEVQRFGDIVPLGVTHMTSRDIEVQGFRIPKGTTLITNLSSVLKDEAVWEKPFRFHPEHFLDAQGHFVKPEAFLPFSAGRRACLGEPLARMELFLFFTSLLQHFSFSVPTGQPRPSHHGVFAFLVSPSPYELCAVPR
Chain of Nuclear receptor subfamily 1 group I member 2 (Homo sapiens) (O75469 whole entry, looked up): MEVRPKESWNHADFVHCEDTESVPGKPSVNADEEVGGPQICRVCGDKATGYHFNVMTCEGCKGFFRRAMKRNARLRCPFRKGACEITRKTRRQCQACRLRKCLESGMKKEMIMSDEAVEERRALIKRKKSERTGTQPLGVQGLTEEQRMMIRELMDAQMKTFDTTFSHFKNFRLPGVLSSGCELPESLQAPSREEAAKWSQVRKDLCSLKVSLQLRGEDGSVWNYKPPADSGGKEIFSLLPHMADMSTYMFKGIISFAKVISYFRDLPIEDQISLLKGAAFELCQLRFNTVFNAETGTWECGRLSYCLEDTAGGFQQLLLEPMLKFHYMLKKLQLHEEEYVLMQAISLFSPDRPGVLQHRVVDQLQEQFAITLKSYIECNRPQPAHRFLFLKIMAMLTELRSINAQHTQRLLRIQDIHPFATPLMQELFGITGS
Chain of Voltage-gated inwardly rectifying potassium channel KCNH2 (Homo sapiens) (Q12809 whole entry, looked up): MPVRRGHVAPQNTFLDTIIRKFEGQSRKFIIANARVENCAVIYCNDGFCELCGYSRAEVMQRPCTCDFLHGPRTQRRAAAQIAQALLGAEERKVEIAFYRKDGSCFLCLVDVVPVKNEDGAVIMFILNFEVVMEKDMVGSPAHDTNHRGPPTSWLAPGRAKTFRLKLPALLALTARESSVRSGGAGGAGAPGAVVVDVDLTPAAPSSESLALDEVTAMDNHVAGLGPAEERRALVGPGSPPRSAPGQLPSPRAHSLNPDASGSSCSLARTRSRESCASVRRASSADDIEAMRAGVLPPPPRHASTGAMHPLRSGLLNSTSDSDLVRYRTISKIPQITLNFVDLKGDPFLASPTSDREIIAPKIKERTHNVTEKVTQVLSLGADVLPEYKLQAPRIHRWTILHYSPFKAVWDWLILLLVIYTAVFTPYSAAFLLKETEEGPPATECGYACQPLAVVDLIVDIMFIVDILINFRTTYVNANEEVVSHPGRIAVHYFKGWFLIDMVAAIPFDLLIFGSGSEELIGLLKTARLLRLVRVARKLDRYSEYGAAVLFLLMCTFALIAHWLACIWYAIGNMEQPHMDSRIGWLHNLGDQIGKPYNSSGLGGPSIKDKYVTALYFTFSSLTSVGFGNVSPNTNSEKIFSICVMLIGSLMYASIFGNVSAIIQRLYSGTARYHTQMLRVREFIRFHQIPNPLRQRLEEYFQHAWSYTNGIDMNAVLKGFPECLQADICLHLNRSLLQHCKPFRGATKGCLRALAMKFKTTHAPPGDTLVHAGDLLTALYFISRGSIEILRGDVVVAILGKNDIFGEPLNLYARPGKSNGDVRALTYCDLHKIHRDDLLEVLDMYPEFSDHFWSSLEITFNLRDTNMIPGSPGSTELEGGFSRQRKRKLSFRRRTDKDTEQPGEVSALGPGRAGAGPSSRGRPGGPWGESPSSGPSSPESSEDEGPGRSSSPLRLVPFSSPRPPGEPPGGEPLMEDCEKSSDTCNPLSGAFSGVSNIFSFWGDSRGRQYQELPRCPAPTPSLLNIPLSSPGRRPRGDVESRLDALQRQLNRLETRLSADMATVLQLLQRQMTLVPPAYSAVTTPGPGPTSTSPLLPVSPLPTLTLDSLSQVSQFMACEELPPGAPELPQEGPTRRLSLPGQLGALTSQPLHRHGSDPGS
Chain of Cytochrome P450 2C9 (Homo sapiens) (P11712 whole entry, looked up): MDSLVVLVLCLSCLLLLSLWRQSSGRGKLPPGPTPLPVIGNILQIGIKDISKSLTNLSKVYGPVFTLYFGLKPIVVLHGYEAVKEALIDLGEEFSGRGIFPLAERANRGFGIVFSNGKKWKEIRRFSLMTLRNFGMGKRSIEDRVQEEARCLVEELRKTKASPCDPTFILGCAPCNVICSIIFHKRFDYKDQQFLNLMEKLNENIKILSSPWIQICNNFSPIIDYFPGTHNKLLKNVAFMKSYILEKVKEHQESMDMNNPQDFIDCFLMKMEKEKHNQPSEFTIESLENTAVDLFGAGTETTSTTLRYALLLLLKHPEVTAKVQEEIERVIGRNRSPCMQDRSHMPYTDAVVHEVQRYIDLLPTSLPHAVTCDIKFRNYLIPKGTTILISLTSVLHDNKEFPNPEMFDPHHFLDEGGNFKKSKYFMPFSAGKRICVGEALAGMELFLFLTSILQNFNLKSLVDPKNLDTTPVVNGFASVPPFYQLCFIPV
Chain of Cytochrome P450 3A4 (Homo sapiens) (P08684 whole entry, looked up): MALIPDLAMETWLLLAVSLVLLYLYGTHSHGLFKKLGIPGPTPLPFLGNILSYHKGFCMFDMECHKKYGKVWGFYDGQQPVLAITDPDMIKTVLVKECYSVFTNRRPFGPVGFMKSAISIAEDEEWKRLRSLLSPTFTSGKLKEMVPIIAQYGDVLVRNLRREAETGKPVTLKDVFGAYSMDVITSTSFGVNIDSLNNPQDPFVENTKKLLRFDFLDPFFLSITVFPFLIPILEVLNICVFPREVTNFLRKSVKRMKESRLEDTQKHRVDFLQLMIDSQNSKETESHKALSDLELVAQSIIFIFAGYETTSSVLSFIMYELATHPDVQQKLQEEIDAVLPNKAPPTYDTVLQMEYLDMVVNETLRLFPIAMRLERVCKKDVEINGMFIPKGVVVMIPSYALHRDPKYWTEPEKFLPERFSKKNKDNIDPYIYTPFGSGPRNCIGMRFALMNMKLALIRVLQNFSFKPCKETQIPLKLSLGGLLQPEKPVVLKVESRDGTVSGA
Chain of Cytochrome P450 2C19 (Homo sapiens) (P33261 whole entry, looked up): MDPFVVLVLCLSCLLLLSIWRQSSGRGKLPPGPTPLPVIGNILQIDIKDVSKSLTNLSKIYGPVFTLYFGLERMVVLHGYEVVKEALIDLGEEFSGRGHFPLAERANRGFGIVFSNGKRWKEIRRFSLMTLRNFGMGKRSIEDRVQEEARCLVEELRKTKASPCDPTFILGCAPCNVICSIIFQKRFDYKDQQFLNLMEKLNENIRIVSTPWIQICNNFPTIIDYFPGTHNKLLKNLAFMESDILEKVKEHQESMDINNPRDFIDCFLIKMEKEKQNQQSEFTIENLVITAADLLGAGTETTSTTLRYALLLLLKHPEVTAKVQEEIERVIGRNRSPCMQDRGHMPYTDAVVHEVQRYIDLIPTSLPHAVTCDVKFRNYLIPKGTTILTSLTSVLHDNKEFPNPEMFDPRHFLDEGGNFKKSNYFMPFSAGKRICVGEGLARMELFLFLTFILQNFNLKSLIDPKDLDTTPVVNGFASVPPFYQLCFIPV
Chain of Cytochrome P450 1A2 (Homo sapiens) (P05177 whole entry, looked up): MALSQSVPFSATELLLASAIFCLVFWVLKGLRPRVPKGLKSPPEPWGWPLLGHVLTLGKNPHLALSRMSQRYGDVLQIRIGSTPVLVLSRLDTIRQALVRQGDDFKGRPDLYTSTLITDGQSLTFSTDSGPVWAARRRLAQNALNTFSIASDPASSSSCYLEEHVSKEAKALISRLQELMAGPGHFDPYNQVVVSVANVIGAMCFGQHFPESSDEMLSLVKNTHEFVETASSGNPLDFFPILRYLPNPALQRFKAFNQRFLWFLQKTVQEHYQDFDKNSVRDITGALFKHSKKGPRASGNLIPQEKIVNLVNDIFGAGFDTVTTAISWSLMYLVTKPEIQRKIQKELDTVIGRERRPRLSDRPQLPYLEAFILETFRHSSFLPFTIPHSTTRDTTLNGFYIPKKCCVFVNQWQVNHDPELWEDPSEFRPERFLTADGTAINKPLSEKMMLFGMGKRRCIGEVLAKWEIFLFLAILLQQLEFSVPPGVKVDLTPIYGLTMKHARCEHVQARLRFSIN

Turning to `O=C1CCCc2c1cc1ccc3cccc4ccc2c1c34`, the Potency entry in experiment [1], in experiment [2], in experiment [3], in experiment [4], in experiment [6] and in experiment [9] was “inactive” throughout. Also, the Potency in experiment [5] is 17.4 µM (active); in experiment [7], 18.1 µM (active); in experiment [8] it was 0.321 µM (active); in experiment [10], 9.05 µM (active).

In the case of `Cc1cc(O)c(Cl)c(C)c1Cl`, the Potency entry in experiment [1], in experiment [2], in [3], in [4], in [5] and in experiment [6] was “inactive” each time. The Potency entry in experiment [11] was “inactive”. For the same compound, the Potency is 56.4 µM (active) in experiment [7] and 17.8 µM (active) in experiment [8].

With `Cc1cc(O)c2ccccc2c1O`, the Potency entry in experiment [1], in experiment [3], in experiment [5] and in experiment [13] was “inactive” each time. In addition, the Potency in experiment [2] was 10.6 µM (active); in experiment [4], 33.5 µM (active); in [12] it was 1.58 µM (active); in experiment [6], 17.4 µM (active); in experiment [7], 11 µM (active); in experiment [8] it was 1.23 µM (active). The Potency in experiment [9] was 3.38 µM (active).

`CCCCCOc1ccccc1/C(=C\SC)n1ccnc1`: the Potency result in [1], in [3] and in [4] was “inactive” each time. Also, the Potency in experiment [2] is 16.8 µM (active); in experiment [5], 2.98 µM (active); in [6], 4.36 µM (active); in [7], 1.1 µM (active); in experiment [8] it was 2.29 µM (active).

Regarding `CCCCCCCC/C=C\CCCCCCCCOCCO`, the Potency entry in experiment [1], in experiment [3], in experiment [6] and in [8] was “inactive” each time. Further, the Potency in experiment [2] was 35.5 µM (active); in experiment [4], 35.5 µM (active); in experiment [5], 3.98 µM (active); in [7], 46.3 µM (active); in experiment [11] it was 29.2 µM (active); in experiment [10], 11.6 µM (active).

Regarding `N#CC1(c2ccc(F)cc2)CCC(=O)CC1`, the Potency result in experiment [1], in experiment [2], in [3], in experiment [4], in experiment [5] and in experiment [6] was “inactive” each time. The Potency result in experiment [11], in [8], in experiment [9] and in experiment [10] was “inactive” in each case.

For `CC(C)(C)NC(=O)[C@@H]1C[C@@H]2CCCC[C@@H]2CN1C[C@@H](O)[C@H](Cc1ccccc1)NC(=O)[C@H](CC(N)=O)NC(=O)c1ccc2ccccc2n1`, the Potency was 69.5 µM (active) in experiment [1]; 19.6 µM (active) in experiment [2]; 61.9 µM (active) in experiment [3]; 27.7 µM (active) in experiment [4]; 24.7 µM (active) in experiment [5]; 40.4 µM (active) in [11]. Further, the Potency entry in [12] is “inactive”.

Take `N=C1C=CC(=C(c2ccc(N)cc2)c2ccc(N)cc2)C=C1`: the Potency result in experiment [1], in experiment [3] and in experiment [5] was “inactive” throughout. Besides, the Potency in experiment [2] is 12.2 µM (active); in [4] it was 13.7 µM (active); in experiment [6], 6.33 µM (active); in [7], 39.9 µM (active); in experiment [11] it was 39.9 µM (active); in experiment [8] it was 35.6 µM (active). In experiment [10], the Potency was 12.6 µM (active).

With `CSc1cnc(C)cn1`, the Potency result in [1], in experiment [2], in [3], in [4], in experiment [5] and in experiment [6] was “inactive” throughout. The Potency result in experiment [7], in experiment [11], in [9] and in experiment [10] was “inactive” throughout.

With `O=C(OCC(COC(=O)c1ccccc1)(COC(=O)c1ccccc1)COC(=O)c1ccccc1)c1ccccc1`, the Potency entry in experiment [1], in [2], in experiment [3], in [4], in experiment [5] and in experiment [6] was “inactive” throughout. Also, the Potency result in [8] and in [10] was “inactive” throughout. Also, in experiment [11], the Potency was 5.63 µM (active).

With `C[C@]12CCC(=O)C=C1CC[C@@H]1[C@@H]2[C@@H](O)C[C@@]2(C)[C@H]1CC[C@]2(O)C(=O)COC(=O)CCC(=O)O`, the Potency entry in experiment [1], in experiment [2], in [3], in [4], in experiment [5] and in [6] was “inactive” in each case. Further, the Potency result in [7], in experiment [11], in [8], in [9] and in experiment [10] was “inactive” in each case.

For `C[n+]1ccn(Cc2ccccc2)c1`, the Potency entry in [1], in [2], in experiment [3], in experiment [4], in experiment [7] and in experiment [11] was “inactive” in each case. The Potency entry in experiment [8] and in experiment [10] was “inactive” each time. The Potency in experiment [5] is 30.5 µM (active); in [6] it was 31.6 µM (active).

`Clc1ccc2nsnc2c1NC1=NCCN1`: the Potency entry in experiment [1], in [2], in [3], in experiment [4], in [5] and in experiment [12] was “inactive” throughout. Also, the Potency entry in experiment [13], in experiment [7], in [11], in experiment [8], in experiment [9] and in experiment [10] was “inactive” in each case. In experiment [6], the Potency was 12.3 µM (active).

`C=CC(=O)OCC(CO)(COCC(COC(=O)C=C)(COC(=O)C=C)COC(=O)C=C)COC(=O)C=C`: the Potency in experiment [1] is 6.04 µM (active); in experiment [2], 0.76 µM (active); in experiment [3] it was 0.48 µM (active); in experiment [4], 3.81 µM (active); in experiment [5] it was 1.91 µM (active); in [6] it was 15.7 µM (active). Moreover, the Potency in [7] is 7.87 µM (active); in experiment [11], 7.02 µM (active); in [10] it was 0.395 µM (active). In addition, the Potency entry in experiment [8] was “inactive”.

For the compound `CCCCCCCCCCCCCC[P+](CCCC)(CCCC)CCCC` (tested in a mixture with another compound), the Potency was 27.5 µM (active) in [1]; 7.74 µM (active) in [2]; 24.5 µM (active) in experiment [4]; 7.74 µM (active) in [5]; 0.113 µM (active) in [6]; 17.9 µM (active) in experiment [7]. Besides, the results for the Potency in experiment [11] and in experiment [9] were 11.3 µM (active) and 0.124 µM (active), respectively. The Potency entry in experiment [3] and in experiment [10] was “inactive” in each case.

On to `Cn1cc(C(=O)[C@@H]2CCc3nc[nH]c3C2)c2ccccc21`, for which the Potency result in experiment [1], in experiment [2], in experiment [3], in experiment [4], in [5] and in experiment [12] was “inactive” throughout. In addition, the Potency result in experiment [13] and in [11] was “inactive” throughout. The Potency in experiment [6] is 17.4 µM (active); in experiment [7] it was 8.71 µM (active); in experiment [8], 17.4 µM (active).

Consider `CCCCCCCCCCCCc1ccc(O)cc1`, for which the Potency in [1] is 61.1 µM (active); in experiment [2], 43.3 µM (active); in experiment [3] it was 54.5 µM (active); in experiment [4], 61.1 µM (active); in [5] it was 9.69 µM (active); in experiment [7], 1.59 µM (active). Also, the values for the Potency in [8] and in experiment [10] were 22.4 µM (active) and 35.6 µM (active), respectively. In addition, the Potency entry in experiment [6] was “inactive”.
